# According to PubChem BioAssay AID2472 (National Center for Advancing Translational Sciences (NCATS), 2010):
# Among all 290,000 compounds or so, about 2,000 (0.69%) were called active. No stated cut-off is given here; in the data, active means activity change below about -30%; inactive means the rest, inconclusive results apart. The full list was thinned out, with actives kept by preference.
# Assay: qHTS Assay for Inhibitors of Fructose-1,6-bisphosphate Aldolase from Giardia Lamblia: Coupling assay counterscreen
# Settings: coupling enzyme system counterscreen, AmpLite Red fluorescence; at 58.2 µM (top of the series)
# Outline: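 Counterscreen of the coupled detection system alone, without aldolase: glyceraldehyde-3-phosphate coupling enzymes plus AmpLite Red readout. Compounds at 57.5 uM final, 10 min RT preincubation, 20 min RT reaction, fluorescence 525/598 nm.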
# On the % scale 0 is the no-effect control and ±100 the full control effect.
row,SMILES,"activity change, negative = inhibition"
1,Cc1cc(C)cc(C(=O)NCCN2CCOCC2)c1,0.78% (inactive)
2,CCCCC/C=C\C/C=C\CCCCCCCCCC(=O)NCC(=O)O,1.59% (inactive)
3,O=S(=O)(Nc1ccc2nc(-c3ccco3)[nH]c2c1)c1ccccc1,-35.1% (active)
4,Cc1cccc(C)c1NC(=O)CN1C(=O)C(C)Oc2ccccc21 (stereo not drawn),0.123% (inactive)
5,COc1ccc(CN2CCCC(N3CCc4ccccc4C3)C2)c(O)c1 (stereo not drawn),0.955% (inactive)
6,CCN(CC)c1ccc(/C=N/Nc2nc(C)cc(C)n2)c(O)c1,-8.39% (inactive)
7,CC(=O)N1CCc2c(sc(NC(=O)CCS(=O)(=O)c3ccccc3)c2C#N)C1,1.84% (inactive)
8,CN(CCc1ccccn1)C(=O)c1ccc(OC2CCN(CCc3ccccc3)CC2)cc1,6.37% (inactive)
9,Cc1cccc(OCCC(=O)Nc2ccccc2C(N)=O)c1,-1.3% (inactive)
10,COc1c(O)c2c(=O)cc(OC)c3c4c(OC)cc(=O)c5c(O)c(OC)c6c(c(c1C[C@@](C)(O)[C@H]6C(C)=O)c23)c54,-12.5% (inactive)
11,CN(C)/C=C1/Nc2ccccc2C1=O,-30.5% (active)
12,COCCCNc1nc2ccccc2nc1NS(=O)(=O)c1ccc(F)cc1,3.51% (inactive)
13,CC1(C)c2[nH]c3ccccc3c2C[C@H]2C(=O)N(N)CC(=O)N21,2.07% (inactive)
14,CN(C)c1ccc(S(=O)(=O)NCC(=O)NCC2CCCCC2)cc1[N+](=O)[O-],-0.658% (inactive)
15,O=[N+]([O-])c1ccc(N/N=C/c2ccccc2)cc1,1.24% (inactive)
16,COc1ccc(OCCCON2C(=O)c3ccccc3C2=O)cc1,0.279% (inactive)
17,NC(=O)C1CCN(C(=O)CC2C(=O)NCCN2Cc2cccc(Oc3ccccc3)c2)CC1 (stereo not drawn),-8.79% (inactive)
18,CCCCN1C(=O)/C(=C(/C#N)C(N)=O)c2ccccc21,-19.4% (inactive)
19,O=C(CC(n1cncn1)C(Cl)(Cl)Cl)c1ccc([N+](=O)[O-])cc1 (stereo not drawn),-0.311% (inactive)
20,O=C1C2C(c3ccccc3)CC=CC2C(c2ccoc2)N1Cc1ccccc1 (stereo not drawn),8.25% (inactive)

row,SMILES,"activity change, negative = inhibition"
1,CCOC(=O)C1CCCN(S(=O)(=O)c2ccc(-n3cnnn3)c(C)c2)C1 (stereo not drawn),2.06% (inactive)
2,O=[N+]([O-])c1ccc(N=Cc2c(O)ccc3ccccc23)cc1,-37.8% (active)
3,COc1cc(NC(=O)C2CCN(c3cnccn3)CC2)cc(OC)c1,-3.56% (inactive)
4,COc1c(O)ccc2c1CN1CCc3cc4c(cc3C1C2)OCO4 (stereo not drawn),-31.7% (active)
5,CCn1nccc1C(=O)Nc1ccc(Cl)c(Cl)c1,0.939% (inactive)
6,CCCCC/C=C\C/C=C\C/C=C\CCCCCCC(N)=O,2.69% (inactive)
7,CC(=O)N(C1=C(Cl)C(=O)c2ccccc2C1=O)c1ccc(C(=O)O)cc1,-85.1% (active)
8,Cc1ccc(OCC(=O)NCCCNC(=O)c2cccnc2)cc1C,-0.615% (inactive)
9,O=c1o[nH]c(-c2ccccc2)c1N=Nc1c(F)cccc1Cl,5.04% (inactive)
10,CN(C)c1ccc(-c2nc(NCCN3CCOCC3)c3ccccc3n2)cc1,-0.456% (inactive)
11,O=C(COCc1cc(-c2ccc3c(c2)OCO3)on1)N1CCN(c2cccc(Cl)c2)CC1,-0.674% (inactive)
12,O=C(NC1CC1)C1=C[C@H](c2c[nH]c3ccccc23)C[C@H](OCc2ccc(CO)cc2)O1,-9.68% (inactive)
13,O=[N+]([O-])c1ccc(N(CCO)Cc2ccccc2)c([N+](=O)[O-])c1,-1.63% (inactive)
14,CSC(=S)N/N=C/c1c[nH]c2ccccc12,-0.216% (inactive)
15,Cc1cc(Br)ccc1NC(=S)NC1CCCC1,2.32% (inactive)
16,COC1=C(N2CCOCC2)C(=O)c2ccccc2C1=O,-31.1% (active)
17,COc1ccc(CNC(=O)C(C)NCc2ccccc2Cl)cc1 (stereo not drawn),-0.161% (inactive)
18,C/C(=N\NC(=O)CNc1cccc2ccccc12)c1ccc(Br)s1,-0.7% (inactive)
19,c1ccc2c(Nc3ccncc3)nc(-c3ccc4c(c3)OCO4)nc2c1,-0.804% (inactive)
20,CC(C)(C)OC(=O)NCCCCC1=CC2=CC(=O)C(C)(OC(=O)c3cccs3)C(=O)C2=CO1 (stereo not drawn),0.595% (inactive)

row,SMILES,"activity change, negative = inhibition"
1,Cc1ccc(C23CC4CC(CC(C(=O)NCC(=O)O)(C4)C2)C3)cc1,6.61% (inactive)
2,COc1cc2c(C(=O)N3CCN(C)CC3)c(CSc3ccccc3)n(C)c2cc1Br,1.25% (inactive)
3,Cc1ccc(CNC(=O)Cn2cnc(S(=O)(=O)N3CCCCC3)c2)o1,0.0578% (inactive)
4,CCOC(=O)CCc1c(C)c(C#N)c2[nH]c3ccccc3n2c1=O,-41.6% (active)
5,Cc1c(S(=O)(=O)O)oc2c1C(=O)C(=O)c1c-2ccc2c1CCCC2(C)C,-38.9% (active)
6,Cc1cc(C)cc(C#CC2C=CC(Oc3ccc(C4CCCC4)cc3)C(CO)O2)c1 (stereo not drawn),-0.466% (inactive)
7,CCn1c(CNc2ccc(OC)cc2)nnc1SCC(=O)c1ccc(OC)cc1,-36.8% (active)
8,CCc1ccccc1NC(=O)CN(C)C(=O)COc1ccc(C)nc1[N+](=O)[O-],-2.08% (inactive)
9,C=CC1=C2C=C(C3CC3)N(CC(C)C)C=C2C(=O)C(C)(OC(=O)c2ccco2)C1=O (stereo not drawn),-42.6% (active)
10,COc1ccc2c(c1)C(=C(C#N)C#N)C(=O)N2CCc1ccccc1,-35.5% (active)
11,Cc1noc(C)c1C(=O)N1CCOCC1,0.778% (inactive)
12,CCOc1ccccc1/C=N/NC(=O)CNC(=O)COc1ccccc1,-43.5% (active)
13,N#Cc1c(N)sc2c1CCN(C(=O)OCc1ccccc1)C2,-39.2% (active)
14,Cc1ccc(-c2nc3ccccc3[nH]c2=O)cc1,1.32% (inactive)
15,COCCNC(=O)CN(Cc1ccco1)C(=O)CCC(=O)Nc1nccs1,0.963% (inactive)
16,O=C(CN1C(=O)COc2ccccc21)Nc1ccc(F)cc1,-7.46% (inactive)
17,CC(C)CNS(=O)(=O)c1ccc(CCC(=O)NCc2ccc(Cl)cc2)cc1,2.27% (inactive)
18,O=[N+]([O-])c1cccc2ncccc12,0.0628% (inactive)
